In the supplement of paper PMC6555819:

How the values were obtained:
Experiment in all cases: PBM binding z-score (relative to random genomic background probes); higher = stronger binding; sequences stand for … in GC…GCGATTGACAGCGTAGAATGAAGG
[1] = tested on: FXR:RXRa (NR concentration 270 nM, RXRa partner concentration 90 nM)
Procedure, shortened: (§1)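 The probes on custom Agilent 4×180K protein-binding microarrays were double-stranded, with 34-nt variable regions bearing direct-repeat seeds, single-nucleotide variants, half-site ablations and random human genomic background sequences. Incubation lasted 1 h with ligand-free nuclear receptor dimers in PBS pH 7.4, 2% milk, 0.02% Triton X-100, 1 mM DTT, 0.2 mg/mL BSA and 0.4 mg/ml salmon testes DNA. Antibodies against each partner (one per run) detected bound dimers, and fluorescence scans were regression-normalized. Binding z-scores take the random background probes as reference.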

[2] = tested on: LXRa:RXRa (NR concentration 270 nM, RXRa partner concentration 90 nM)
Procedure, shortened: as §1

[3] = tested on: LXRa homodimer (NR concentration 270 nM)
Procedure, shortened: as §1

[4] = tested on: LXRb:RXRa (NR concentration 270 nM, RXRa partner concentration 90 nM)
Procedure, shortened: as §1

[5] = tested on: LXRb homodimer (NR concentration 270 nM)
Procedure, shortened: as §1

[6] = tested on: PPARa:RXRa (NR concentration 270 nM, RXRa partner concentration 90 nM)
Procedure, shortened: as §1

[7] = tested on: PPARg:RXRa (NR concentration 180 nM, RXRa partner concentration 90 nM)
Procedure, shortened: as §1

[8] = tested on: PPARg:RXRa 270nM:90nM, anti-RXR (NR concentration 270 nM, RXRa partner concentration 90 nM)
Procedure, shortened: as §1

[9] = tested on: PPARg:RXRa 30nM:10nM, anti-RXR (NR concentration 30 nM, RXRa partner concentration 10 nM)
Procedure, shortened: as §1

[10] = tested on: PPARg:RXRa 90nM:30nM, anti-RXR (NR concentration 90 nM, RXRa partner concentration 30 nM)
Procedure, shortened: as §1

Sequence | PBM binding z-score [1] | PBM binding z-score [2] | PBM binding z-score [3] | PBM binding z-score [4] | PBM binding z-score [5] | PBM binding z-score [6] | PBM binding z-score [7] | PBM binding z-score [8] | PBM binding z-score [9] | PBM binding z-score [10]
CCAAGTTGGTCAAGGTCACACACGCTATAGGTAC | 4.98 | 4.1 | 1.98 | 3.73 | 0.363 | 4.23 | 3.48 | 4.02 | 1.45 | 3.14
AGAATGAGGTTATGCGTAGATCAGGGAAGAAAGT | 1.66 | 1.51 | -0.231 | 1.31 | -0.169 | 3.1 | 1.44 | 2 | 0.664 | 1.12
TCGAGTAGGTTGCCAATGGGGCATTCAGCTTTCT | -0.454 | -0.408 | -0.785 | -0.313 | -0.788 | -0.0635 | -0.86 | 0.227 | 0.337 | 0.314
ATATGTAGGTTAAGGGGCATTCAGGTTGGTTCGC | 1.42 | 2 | 1.15 | 2.75 | 1.48 | 5.25 | 9.21 | 8.26 | 8.39 | 9.63
TCTGCTAGGTCAGTTGGACAGCTAACGAGCTGCC | 0.721 | 0.508 | -0.846 | -0.0468 | 0.424 | 1.12 | 0.413 | 1.36 | 1.23 | 1.21
ATCTCTAGGTAATAGTTCAGTGAATCCCGAGGAT | 0.178 | 0.499 | 0.496 | 0.482 | 0.778 | 3.1 | 5.39 | 6.33 | 5.08 | 6.63
GCTTACGTGTCAAAGGTTATAGCATGAATAGAAT | 3.42 | 3.02 | -0.0204 | 2.94 | -0.0977 | 5.34 | 9.21 | 8.05 | 7.61 | 9.07
CCGACTGAGGCAGAAAGGTTACCATACCATCCGG | 0.495 | 0.563 | 0.0475 | 0.877 | -0.972 | 1.82 | 1.05 | 1.42 | 0.27 | 0.899
CATACTGGGCCAAGGTCATTGATCAGTCAAAGCA | 3.54 | 3.16 | 1.14 | 3.19 | 0.044 | 4.12 | 4.1 | 4.28 | 2.31 | 3.8
GCTTTCGGGTCAAAGGTTATAGCATGAATAGAAT | 7.21 | 5.74 | 0.496 | 5.58 | 0.746 | 6.76 | 11.3 | 9.26 | 8.67 | 10
AGAATCAGGTTATACGTAGATCAGGGAAGAAAGT | 0.826 | 0.893 | 0.313 | 0.875 | 0.265 | 1.63 | 1.11 | 1.38 | 0.762 | 0.859
ATCGAAAGGTCGCGAGGTGAGTATACAGAAAGGC | 5.31 | 4.1 | -0.00351 | 3.19 | -0.0982 | 5.26 | 4.54 | 4.93 | 1.89 | 3.56
AAGACAGGGTCACTAGGCCAGAGTAGGTACGAAT | 5.99 | 3.14 | -0.215 | 3.25 | -0.368 | 5.62 | 7.53 | 6.21 | 2.71 | 5.21
CGTCCAAGGTCAAAGGTCAGTGACGAGATGACGG | 8.29 | 6.97 | 3.55 | 6.4 | 2.01 | 7.03 | 10.8 | 9.11 | 8.03 | 9.31
CGTCCAAGGTCACTGCTAGGTCAGTGAAAGCATT | 6.69 | 5.11 | 1.49 | 4.28 | 0.283 | 5.14 | 4.7 | 5.1 | 1.92 | 3.94
GATACAGGGTCAAGGCCAGAGTTCGCGTATTGAT | 6.64 | 4.34 | 0.289 | 3.72 | -0.198 | 5.66 | 5.99 | 5.93 | 2.4 | 4.93
ATCGAAAGGTCGAAGGTGAGTTTACCCACCCGAA | 4.75 | 3.73 | 0.479 | 2.89 | 0.226 | 4.78 | 4.38 | 4.6 | 2.08 | 3.81
TCTCGGAGGGCACGAAGGTCAGAGCTTTCCAGAG | 1.96 | 2.22 | 0.0808 | 1.7 | -1.18 | 2.96 | 1.3 | 2.4 | 1.73 | 1.99
CCTGCTGGGCCAAGGTCATTGATCAGTCAAAGCA | 3.6 | 3.06 | 0.626 | 2.99 | -0.84 | 3.64 | 1.23 | 2.56 | -0.0774 | 1.46
CGTCAAATTTCAAGGTAACGTAACAGAAAGCAGC | 0.0505 | -0.0464 | 0.101 | 0.163 | -0.042 | 0.466 | 0.489 | -0.149 | 0.0887 | -0.0536
CCGAATGGGGCAAAGGTTACCATACTCAGTACGA | 1.99 | 1.85 | 0.278 | 2.51 | -0.456 | 4.58 | 9.1 | 7.67 | 7.02 | 7.87
CGTCCAAGGTCTGCAGGTCAGTGAAAGCGACGTG | 0.149 | 0.12 | -0.428 | 0.0193 | -1.21 | 0.759 | -0.32 | 0.0368 | -0.45 | -0.257
GCTGCTAGGTCAACTGATCGTCAGCTAAAGCTCG | 4.12 | 2.74 | -0.171 | 1.86 | -0.26 | 3.62 | 2.54 | 3.43 | 0.361 | 2.23
GCAGACAGGTGAAACGTAGGTAACTCAGGGTGGC | -0.116 | 0.0027 | -0.589 | -0.409 | -0.785 | 0.799 | 0.792 | 0.526 | -0.444 | -0.0243
TCTTGTAGATCAAAGGCTAAGAAAGCCGAAGCCT | 0.284 | 0.0908 | -0.472 | -0.0772 | -0.625 | 1.68 | 3.24 | 4.87 | 4.4 | 5.12
